# Results reported in PubChem BioAssay (NCATS).
# Inconclusive results are not listed. Entries that show only a call come without a potency. Active and inactive are the calls of the source. Unless noted, calls come from the whole dose curve; as a rule, active = well fitted curve in the direction sought with a large enough effect; inconclusive = small, poorly fitted or top-dose-only effect, or another doubt; inactive = no such curve, though single readings can be large; an effect the other way counts as inactive or inconclusive.
# How the values were obtained:
# [1] = target: Glutathione peroxidase 1 (Homo sapiens) (UniProt P07203); assay: Primary qHTS Assay for Inhibitors of Recombinant Selenoprotein Glutathione Peroxidase 1 (GPX1) (AID 1845191); note: nearly all actives have a fitted effect of over 65% in size; note: potency is the fitted concentration of half-maximal effect
# Outline: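 Recombinant GPX1 (10 nM final) was preincubated with compound for 30 min at room temperature, then reacted with 1 mM GSH, 0.5 mM CHP, 0.5 mM NADPH and 100 nM glutathione reductase; NADPH fluorescence (340/450 nm) was read at 0 and 15 min.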
# [2] = target: Phospholipid hydroperoxide glutathione peroxidase GPX4 (Homo sapiens) (UniProt P36969); assay: Primary qHTS Assay for Inhibitors of Recombinant Selenoprotein Glutathione Peroxidase 4 (GPX4) (AID 1845192); note: nearly all actives have a fitted effect of over 65% in size; note: potency is the fitted concentration of half-maximal effect
# Outline: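 GR-coupled readout: 100 nM GR, 1 mM GSH, 0.5 mM NADPH; NADPH fluorescence (ex 340/em 450 nm) read at t=0 and after 15 min RT. GPX4 200 nM, preincubated 30 min with compound; substrate 0.5 mM CHP.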
# [3] = Primary fluorescence-based thiol-reactive (MSTI) qHTS assay for identification of artifact compounds. (AID 1845221);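 note: series mostly up to about 54 µM; thiol-reactive compounds lower the probe fluorescence signal; nearly all actives have a fitted effect of over 65% in size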
# Outline: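 First, 4 uM MSTI in 2% DMSO/PBS pH 7.4 was dispensed; next, compounds were added; then plates sat 1 h at room temperature without light. Finally, emission at 598 nm was recorded.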
# [4] = test system: Nanoluciferase (engineered Oplophorus gracilirostris luciferase); assay: Primary Nanoluciferase (NLuc) qHTS assay for identification of artifact compounds. (AID 1845222);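 note: NLuc secreted into diluted conditioned medium of S16 cells; series mostly up to about 54 µM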
# Outline: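 Using secreted nanoluciferase in S16 culture medium (0.22 um filtered, 1:55 dilution), compounds were preincubated 15 min at RT. Signal was generated with Nano-Glo reagent (1:100) over 5 min.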
# [5] = Primary redox qHTS assay for identification of artifact compounds. (AID 1845223)
# Outline: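 Amplex Red (25 uM) and HRP (250 mU/mL) in HBSS, with compounds for 15 min, then 250 uM DTT for 30 min, room temperature, dark. Fluorescence 525/598 nm read; normalized to DMSO and 10 uM DA3003; Hill fit.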
# [6] = qHTS drug screen for cell cycle checkpoint inhibitors in PARPi-resistant BRCA-mutant ovarian cancer cell lines. (AID 1963452; calls by dose curve); details: PEO1/OlaR viability, CellTiter-Glo luminescence, 96 h, stronger effect = lower value
# Outline: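 PEO1, PEO4 and PEO1/OlaR ovarian cancer cells, 600 per well, exposed 96 h at 37C to a dilution series. Viability read by CellTiter-Glo luminescence, normalized to DMSO and empty wells; activity summarized as Z-AUC.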
# [7] = target: Luciferin 4-monooxygenase (Photinus pyralis) (UniProt P08659); assay: Primary firefly luciferase (FLuc) qHTS assay for identification of artifact compounds. (AID 1845220); note: nearly all actives have a fitted effect of over 60% in size
# Outline: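 In this counter-screen for luciferase artifacts, test compounds met substrate (10 uM each luciferin and ATP) before 10 nM enzyme started the reaction. Light output was measured 5 min later.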
# [8] = measured here: PEO1 parental Z-AUC
# Chain of Glutathione peroxidase 1 (Homo sapiens) (P07203 whole entry, looked up): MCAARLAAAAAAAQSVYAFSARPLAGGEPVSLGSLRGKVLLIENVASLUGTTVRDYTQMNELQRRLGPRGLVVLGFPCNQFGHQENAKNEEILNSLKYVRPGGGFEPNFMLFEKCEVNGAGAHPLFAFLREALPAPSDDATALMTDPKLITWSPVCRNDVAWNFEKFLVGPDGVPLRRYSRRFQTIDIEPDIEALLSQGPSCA
# Chain of Phospholipid hydroperoxide glutathione peroxidase GPX4 (Homo sapiens) (P36969 whole entry, looked up): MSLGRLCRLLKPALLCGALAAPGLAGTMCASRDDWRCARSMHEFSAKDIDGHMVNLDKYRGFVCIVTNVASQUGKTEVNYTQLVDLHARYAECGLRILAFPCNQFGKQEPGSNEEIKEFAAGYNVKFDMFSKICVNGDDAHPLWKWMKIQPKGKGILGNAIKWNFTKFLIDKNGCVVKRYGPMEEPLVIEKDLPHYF
SMILES,Potency [1],Potency [2],Potency [3],Potency [4],Potency [5],Z-AUC [6],"Z-AUC [6, 8]",Z-AUC ([6]; measured here: PEO4 Z-AUC),Potency [7]
CN(C)C1CCN(C(=O)c2ccc(NC(=O)Nc3ccc(-c4nc(N5CCOCC5)nc(N5CCOCC5)n4)cc3)cc2)CC1,inactive,inactive,inactive,inactive,inactive,–,–,–,–
C#CCN(Cc1cc2c(=O)[nH]c(C)nc2cc1Br)c1ccc(C(=O)NCc2cccnc2)cc1,inactive,inactive,inactive,inactive,inactive,–,–,–,–
COc1ccc(C2(O)c3ccccc3NC(=O)C2O)cc1 (stereo not given),inactive,inactive,–,inactive,inactive,–,–,–,–
CCOCc1nc2c(N)nc3ccccc3c2n1CC(C)(C)O,inactive,inactive,inactive,inactive,inactive,-0.746 (inactive),-0.509,-0.947,–
O=C(OC[C@@]1(O)CO[C@@H](O[C@H]2[C@H](Oc3ccc(O)cc3)O[C@H](CO)[C@@H](O)[C@@H]2O)[C@@H]1O)c1ccc(O)cc1,inactive,inactive,–,inactive,inactive,–,–,–,–
C[S+](CC[C@H](N)C(=O)[O-])C[C@H]1O[C@@H](n2cnc3c(N)ncnc32)[C@H](O)[C@@H]1O (stereo not given in full),inactive,inactive,inactive,inactive,inactive,–,–,–,–
CC1=CC(=O)CC(C)(C)C1CCC(C)O[C@@H]1O[C@H](CO[C@@H]2OC[C@@H](O)[C@H](O)[C@H]2O)[C@@H](O)[C@H](O)[C@H]1O (stereo not given in full),inactive,inactive,–,inactive,inactive,–,–,–,–
C=CC1C(OC2OC(CO)C(O)C(O)C2O)OC=C2C(=O)N3C(C(=O)O)Cc4c([nH]c5ccccc45)C3CC21 (stereo not given),inactive,inactive,–,inactive,inactive,–,–,–,–
COc1cc(/C=C/CO)cc(OC)c1O[C@@H]1O[C@H](CO[C@@H]2O[C@H](CO)[C@@H](O)[C@H](O)[C@H]2O)[C@@H](O)[C@H](O)[C@H]1O,inactive,inactive,–,inactive,inactive,–,–,–,–
CC1=C(C)C(=O)OC(C(C)C2CCC3C4C5OC5C5(O)CC(OC6OC(CO)C(OC7OC(C)C(O)C(O)C7O)C(O)C6O)CC(O)C5(C)C4CCC23C)C1 (stereo not given),inactive,inactive,inactive,inactive,inactive,–,–,–,–
CC(=O)CCC1=C(C)C(O[C@@H]2O[C@H](CO)[C@@H](O)[C@H](O)[C@H]2O)C(O)CC1(C)C (stereo not given in full),inactive,inactive,–,inactive,inactive,–,–,–,–
CC1COC(Nc2ccc3ncnc(Nc4ccc(OCc5nccs5)c(Cl)c4)c3c2)=N1 (stereo not given),inactive,inactive,inactive,–,inactive,–,–,–,–
CC(C)N(CCCCOCC(=O)NS(C)(=O)=O)c1cnc(-c2ccccc2)c(-c2ccccc2)n1,inactive,inactive,inactive,–,inactive,–,–,–,–
Cc1nc(NC(=O)N2CCCC2C(N)=O)sc1-c1csc(C(C)(C)C)n1 (stereo not given),inactive,inactive,inactive,inactive,inactive,–,–,–,–
OC/C=C/c1ccc(O[C@@H]2O[C@H](CO)[C@@H](O)[C@H](O)[C@H]2O)cc1,inactive,inactive,–,inactive,inactive,–,–,–,–
O=C1N=C(N2CCOCC2)CN1c1ccc(Cl)cc1,inactive,inactive,–,inactive,inactive,–,–,–,–
C/C=C/c1ccc2c(c1)[C@@H](C)[C@H](c1ccc(O)cc1)O2,inactive,inactive,inactive,inactive,inactive,–,–,–,–
CCc1cccc(CC)c1NC(=O)c1nn(C)c2c1CCc1cnc(Nc3ccc(C(=O)NC4CCN(C)CC4)cc3OC(F)(F)F)nc1-2,inactive,inactive,inactive,inactive,inactive,–,–,–,–
Cc1ccccc1NC(=O)Nc1ccc(CC(=O)N(C)[C@@H](CC(C)C)C(=O)NCC[C@H](NC(=O)[C@@H]2CCCN2S(=O)(=O)c2cc(Cl)cc(Cl)c2)C(=O)O)cc1,inactive,inactive,inactive,inactive,inactive,–,–,–,–
CO/N=C(/C(=O)N[C@@H]1C(=O)N2C(C(=O)O)=C(Cn3ccc(=N)n3CCO)CS[C@H]12)c1csc(N)n1,8.06 µM (active),–,–,inactive,inactive,–,–,–,inactive
CNC(=O)c1ccccc1Nc1nc(Nc2ccc3c(c2OC)CCC[C@@H](N2CCN(CCO)CC2)C3)ncc1Cl,–,inactive,inactive,inactive,–,–,–,–,inactive
COc1ccc(C(=O)n2c(C)c(Cc3cccc(O[C@@H](C)C(=O)O)c3)c3cc(OC(F)(F)F)ccc32)cc1,inactive,–,inactive,inactive,inactive,–,–,–,inactive
CC(C)(C)C(=O)CN1C(=O)[C@H](NC(=O)Nc2cccc(C(=O)O)c2)CN(C2CCCCC2)c2ccccc21,inactive,–,inactive,inactive,inactive,1.75 (inactive),1.32,1.22,inactive
C=CC/C=C\C/C=C\CCCCCCCc1cccc(O)c1C(=O)O,inactive,–,–,inactive,–,–,–,–,inactive
Cc1ccc(-c2ccc3ncc4c(c3n2)n(C2CCN(C(=O)[C@H](C)O)CC2)c(=O)n4C)cn1,22.7 µM (active),–,inactive,inactive,inactive,–,–,–,inactive
NC(=O)c1cccc2cn(-c3ccc(C4CCCNC4)cc3)nc12 (stereo not given),–,20.2 µM (active),inactive,inactive,inactive,–,–,–,inactive
CC[C@]1(O)CC2CN(CCc3c([nH]c4ccccc34)[C@@](C(=O)OC)(c3cc4c(cc3OC)N(C=O)[C@H]3[C@@](O)(C(=O)OC)[C@H](OC(C)=O)[C@]5(CC)C=CCN6CC[C@]43[C@@H]65)C2)C1 (stereo not given in full),–,inactive,inactive,inactive,–,–,–,–,inactive
CCOC(=O)C(CCc1ccccc1)NC1CSC(c2cccs2)CN(CC(=O)O)C1=O (stereo not given),–,inactive,inactive,inactive,–,–,–,–,inactive
